Compounds with a hit are over-represented: about 14% of the library has one in this group of screens.
4MU fluor: 4-MU region autofluorescence. compound autofluorescence, 340/450 nm, 4-MU equivalents; stronger effect = higher value. max dye-equivalent concentration, M. 11% of 59,000 active; in the data active = max dye-equivalent concentration above about 10 nM; inconclusive = mostly about 1.1 nM to 9.6 nM
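Compounds in 100 mM Tris, pH 8.0, incubated 15 min at room temperature, then fluorescence read at 340 nm excitation/450 nm emission. Signal converted to 4-MU dye-equivalent concentration using an on-plate six-point 4-MU standard curve.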
AID923: qHTS Assay for Allosteric/Competitive Inhibitors of Caspase-1: Spectroscopic Profiling in AFC Spectral Region | compound fluorescence, AFC spectral region (405/520 nm) | Potency, µM (titrated, usually from 57.5 µM), without a hit: top-dose fluorescence increase, most hits filed as activators | 1.1% of 75,000 active | AID 923, 2007; also: potency is read from the fitted curve at half-maximal effect; 0% is about no effect
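Compound autofluorescence profiled at 405 nm ex/520 nm em during kinetic caspase 1 run (50 nM enzyme, 5 uM Ac-WEHD-AFC, HEPES pH 7.5, 10 mM DTT). Titration up to 57 uM; baseline from regression intercept, normalized to AFC standard curve.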
HADH2 inhib: blocks human hydroxyacyl-CoA dehydrogenase type II | Q99714 | recombinant HADH2, NADH fluorescence, beta-hydroxybutyryl-CoA | Potency, µM (doses to about 57.1 µM), without a hit: top-dose activity change, negative = inhibition, actives largely listed as inhibitors | 3.4% of 73,000 active | AID 886; also: potency is read from the fitted curve at half-maximal effect; % is scaled to controls: 0 for no effect and ±100 for the full control effect; nearly all actives have a fitted effect of over 60% in size
Target sequence (Q99714 whole entry, looked up, one chain of several): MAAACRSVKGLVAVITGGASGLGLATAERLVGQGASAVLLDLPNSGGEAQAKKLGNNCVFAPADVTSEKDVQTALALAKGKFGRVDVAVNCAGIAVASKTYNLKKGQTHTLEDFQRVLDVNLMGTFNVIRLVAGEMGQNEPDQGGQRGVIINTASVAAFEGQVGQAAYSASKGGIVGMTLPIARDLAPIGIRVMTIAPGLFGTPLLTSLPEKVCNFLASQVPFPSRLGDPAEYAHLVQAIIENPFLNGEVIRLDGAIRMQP
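Activity measured as NADH fluorescence gain (360/450 nm), taken as the change between first and last reads of a 4-min kinetic run. Conditions: pH 9.0 Tris buffer, 20 nM E. coli-expressed His-tagged enzyme, 1 mM NAD+, 90 uM beta-hydroxybutyryl-CoA; 15-min compound preincubation.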
HSD17B inhib: inhibitors of human HSD17B10 dehydrogenase; Q99714; recombinant HSD17B10, NADH fluorescence kinetic; Potency, µM (titrated, usually from 57.1 µM), for the others: at the highest dose activity change, negative = inhibition, usual class: inhibitors; 7.6% of 75,000 active; AID 893;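 also: the protocol describes HADH2 (HSD17B10) and not the HSD17B4 of the title; potency is read from the fitted curve at half-maximal effect; % is scaled to controls: 0 for no effect and ±100 for the full control effect; nearly all actives have a fitted effect of over 70% in size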
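Enzyme plus compound, 15 min room temperature; substrate mix added (NAD+ 1 mM, beta-hydroxybutyryl-CoA 90 uM final); plates read kinetically for NADH fluorescence. HADH2 was His-tagged, E. coli-derived, 20 nM.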
CRE Fsk mod: alters forskolin-stimulated CRE reporter signaling in CHO cells; CHO CRE-bla reporter (cAMP response element driving beta-lactamase), forskolin EC10, beta-lactamase ratio; Potency, µM (doses to about 38.2 µM), inactives show at the top dose activity change, negative = inhibition, most hits filed as activators; 2.5% of 71,000 active; AID 662; active = well fitted activation curve with a large enough effect in the signal ratio, with a control signal flat, not every such curve was filed as active; inconclusive = small, poorly fitted or top-dose-only effect, or effect the other way, or a change in a side signal; the % refers to the signal ratio; also: potency is read from the fitted curve at half-maximal effect; % of control where 0% means no effect
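CRE-bla CHO reporter cells treated with compound titration plus EC10 NKH 477 (water-soluble forskolin), incubated 3 h at 37 °C; CCF4 loading 2 h at room temperature, 460/530 nm emission ratio read, AC50 values derived for positive or negative modulators.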
A350 fluor: compound fluoresces in the Alexa 350 spectral region | max dye-equivalent concentration, M | 11% of 59,000 active | Compound autofluorescence, 340/450 nm, Alexa 350 dye-equivalents; stronger effect = higher value; in the data active = max dye-equivalent concentration above about 10 nM; inconclusive = mostly about 1.1 nM to 9.6 nM
Numbers without * were called inactive; i = inactive; ? = inconclusive; nt = no result shown; [ ] = another dose, or the depositor's remark. Unless noted, calls follow the shape of the dose curve; as a rule, active = well fitted curve in the direction sought with a large enough effect; inconclusive = small, poorly fitted or top-dose-only effect, or another doubt; inactive = no such curve, though single readings can be large; an effect the other way counts as inactive or inconclusive.

SMILES	4MU fluor	AID923	HADH2 inhib	HSD17B inhib	CRE Fsk mod	A350 fluor
Cc1cc(C(=O)CSC(=S)SC(C)(C)C)ccc1Cl	i	1%[11.5 µM]	-7%[11.4 µM]	4%[11.4 µM]	4%[7.6 µM]	i
CC(=O)Nc1ccc2oc(-c3cc(F)c(F)cc3Cl)nc2c1	9.4e-08M*	1%	155%	3.2µM*	7%	1e-07M*
Cc1ccc2nc(-c3ccc(NC(=O)c4ccc(N)cc4)c(S(=O)(=O)O)c3)sc2c1	5.5e-06M*	6%[11.5 µM]	2.5µM*	3.2µM*	2%[7.6 µM]	5.8e-06M*
CCn1c(=O)c(C(=O)NCc2cccnc2)c(O)c2ccccc21	i	0%	-4%	5%	2.5µM*	i
Cc1ccccc1CN1C2=NCCN2C(=O)C2=C1CCN(Cc1ccccc1)C2	i	0%[11.5 µM]	17%[11.4 µM]	-11%[11.4 µM]	?	i
Cc1ccc2cc(CNC(C)(C)C)c(=O)[nH]c2c1	1.4e-08M*	nt	nt	nt	nt	1.5e-08M*
CN(C)/C=N/c1c(C#N)nnn1Cc1ccccc1	i	1%	-13%	13%	8%	i
CC1(C)NC(=O)N(CC(O)CN2C(=O)CCC2=O)C1=O (centres undefined)	i	-1%	18%	0%	0%	i
Cc1cc([C@](C)(N)C(=O)O)ccc1P(=O)(O)O	nt	3%	22%	-10%	-4%	nt
CCN1C(=O)/C(=C2/SC(C)=C(C)N2CC)SC1=S	2.4e-08M*	15%	?	2%	4%	3e-08M*
CC(=O)c1cc2c(cc1O)OC(C)(C)C=C2	nt	-1%	nt	-2%	nt	nt
COCC(=O)N1CCC[C@@]2(CCN(C(=O)Nc3cccc(C#N)c3)C2)C1	i	2%	1%	3%	1%	i
CN(C)Cc1ccccc1-c1ccc2ncnc(NC3CC3)c2c1	i	1%	5%	-6%	-1%	i
CCOC(=O)c1c(N)sn(-c2ccccc2C)c1=S	i	1%	2µM*	?	?	?
Cc1noc(NS(=O)(=O)c2ccc(NC(=O)Nc3ccc(Cl)c(Cl)c3)cc2)c1C	i	1%	-13%	9%	?	i
CCCCCCn1c(C(C)NC(=O)c2ccco2)nc2ccccc21 (centres undefined)	?	2%	8%	-4%	?	1.3e-08M*
O=C(CSCc1ccccc1Cl)N1CCN(c2ccccn2)CC1	i	1%	-1%	32µM*	-17%	i
CCCc1cc(C(=O)Nc2sc3c(c2C#N)CCC3)no1	nt	3%	16µM*	?	?	nt
O=S(=O)(c1ccc(F)cc1)N1CCN(c2ncnc3c2cnn3-c2ccccc2)CC1	i	-2%	26%	25µM*	?	i
COc1cccc(-c2cc(C(=O)Nc3cnn(Cc4ccc(F)cc4)c3)no2)c1	i	-1%	-3%	25µM*	12%	i
COc1ccc(NC(=O)N2CC[C@@]3(CCCN(C(=O)c4cnccn4)C3)C2)cc1	i	-1%	8%	0%	8%	i
Brc1ccc(C2Nc3cccc4cccc(c34)N2)o1	nt	1%	?	32µM*	?	nt
Nc1c(OCC(=O)O)ccc2cc(S(=O)(=O)O)ccc12	?	-2%[11.5 µM]	-7%[11.4 µM]	-8%[11.4 µM]	-1%[7.6 µM]	?
O=C(NCc1ccccc1)c1ccc(-c2ccccc2F)o1	i	-2%	0%	32µM*	-3%	i
COc1ccc2c(=O)c(OC)c(-c3ccccc3)oc2c1	nt	-1%	nt	0.63µM*	nt	nt
Cc1oc2ccc(OCC(N)=O)cc2c1C(=O)OC(C)C	i	0%	2%	-2%	?	i
CC(=O)N1CC=CC1(CC(C)C)C(=O)NCc1ccc(C)o1 (centres undefined)	nt	0%	-5%	-7%	-5%	nt
